“And” between values parts separate entries of the source, which are not always exact repeats. Equal values may be shown once. Records with an inconclusive call do not appear. The source made the active and inactive calls. The call rests on the fitted dose curve; in most records, active means well fitted inhibition curve with a large enough effect; inconclusive means small, poorly fitted or top-dose-only effect, or effect the other way; inactive means no such curve, though single readings can be large or run the other way.

Nuclear receptor ROR-gamma (Mus musculus), sequence (P51450 whole entry, looked up, the tested form may be a part): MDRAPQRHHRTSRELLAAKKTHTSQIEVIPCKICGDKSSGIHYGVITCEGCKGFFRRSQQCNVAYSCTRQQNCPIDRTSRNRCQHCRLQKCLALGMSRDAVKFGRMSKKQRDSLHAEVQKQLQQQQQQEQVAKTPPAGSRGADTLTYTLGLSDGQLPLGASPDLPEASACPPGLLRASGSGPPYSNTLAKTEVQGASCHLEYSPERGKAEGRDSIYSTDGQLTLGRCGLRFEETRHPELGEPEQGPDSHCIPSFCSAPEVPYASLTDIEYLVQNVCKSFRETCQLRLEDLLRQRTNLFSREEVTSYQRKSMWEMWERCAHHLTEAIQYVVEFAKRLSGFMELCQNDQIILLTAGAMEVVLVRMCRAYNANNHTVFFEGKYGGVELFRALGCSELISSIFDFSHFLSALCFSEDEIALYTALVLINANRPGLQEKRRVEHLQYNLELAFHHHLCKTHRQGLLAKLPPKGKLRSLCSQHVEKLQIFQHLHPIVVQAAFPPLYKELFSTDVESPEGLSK

For this test, the target named is Nuclear receptor ROR-gamma (Mus musculus) (UniProt P51450). Description: Secondary confirmation assay for inhibitors of ROR gamma transcriptional activity. To be noted: Drosophila S2 Gal4-RORgamma UAS-luciferase reporter, 20 h; series mostly up to 92.2 µM. From the text:
NIH Molecular Libraries Probe Production Network [MLPCN] NIH Chemical Genomics Center [NCGC] MLPCN Grant: R03 DA026211-01 Assay Provider: Dan Littman, New York University Keywords: NIH Roadmap, MLPCN, MLI, MLSMR, qHTS, NCGC, qHTS, nuclear hormone receptor, retinoic acid-related orphan receptor, ROR gamma Assay Overview: The retinoic acid-related orphan receptor (ROR) gamma is a transcription factor that has a central role in the differentiation of Th17 cells, a subset of T helper cells that secrete the inflammatory cytokines IL-17, IL-17F, and IL-22. Th17 cells have been implicated in graft versus host disease, autoimmune disease and asthma. ROR gamma is induced in naive T helper cells in the presence of TGF-beta combined with IL-6, IL-21, or IL-23, and thereafter directs the expression of the Th17 lineage cytokines. To study the mechanism of action of ROR gamma, an insect cell-based assay was screened. This Drosophila Schneider cell line was stably transfected with two vectors: a gene expressing a fusion of the Gal4 DNA binding domain and ROR gamma transactivation domain under the control of the metallothionine promoter and a Photinus luciferase reporter regulated by the Gal4 binding site enhancer, UAS. […] Small molecule inhibitors of ROR gamma activity are detected by a decrease in luciferase reporter activity.
Assay Protocol Summary: For screening, 600 cells in 4 uL/well were dispensed into white solid 1536-well plates (Grenier) using a solenoid-based dispenser. Following transfer of 23 nL compound or DMSO vehicle by a pin tool, the plates were incubated 1 hr at ambient temperature, and 1 uL/well copper sulfate (700 uM final concentration) was added. The plates were centrifuged 15 s at 1000 RPM and incubated 20 hr at ambient temperature. After addition of 1.5 uL Photinus luciferase detection reagent, the plates were incubated 10 min at ambient temperature and then read by an ViewLux (Perkin Elmer) to detect luminescence. Keywords: NIH Roadmap, MLPCN, MLI, MLSMR, qHTS, NCGC, qHTS, nuclear hormone receptor, retinoic acid-related orphan receptor, ROR gamma
Consider `COc1cc(O)c(C(CC(=O)N2CCCCC2C)c2ccc3c(c2)OCO3)c(OC)c1` (stereo not given), for which the Potency was 25.7 µM (active). To `CCOC(=O)c1sc(NC(=O)c2ccc(S(=O)(=O)N(C)C)cc2)nc1C` belongs 0.129 µM (active); to `O=C(NC(=S)Nc1nc(-c2ccccc2)cs1)c1cccnc1`, 5.12 µM (active). Turning to `Cc1ccc(OCCCC(=O)Nc2nc3ccccc3[nH]2)cc1`, the Potency was 7.24 µM (active). Under `Cc1cc(C)c2[nH]c(C(=O)Nc3ccc4c(c3)OCO4)cc2c1` stands 0.257 µM (active); under `COc1ccc(-c2c[n+]3c(n2-c2ccc(C)cc2)CCCCC3)cc1`, 11.5 µM (active). Under `COc1ccccc1CNC(=O)[C@@H](NC(=O)C1CCN(C(=O)[C@@H]2CCCN2C(=O)OC(C)(C)C)CC1)C(C)C` stands 12.9 µM (active). Under `Cc1nn(-c2cc(C)c3ccccc3n2)c2c1C1C(C2)C1(C)C` (stereo not given) stands 3.63 µM (active).

In the case of `COc1cc(OC)c(C(c2ccccc2)C(C)(C)C(=O)N2CC(C)CC(C)C2)c(OC)c1` (stereo not given), the Potency is 5.12 µM (active).

Take `COc1cc(O)c(C(CC(=O)N2CCC(C)CC2)c2ccc(OC)c(OC)c2)c(OC)c1` (stereo not given): the Potency result is “inactive”. Under `CCOc1ccc(-c2cc(CCCC(=O)NCc3cccnc3)no2)cc1` stands 0.724 µM (active); under `CCNC(=O)CCc1nc(-c2ccc(C(C)(C)C)cc2)no1`, 0.512 µM (active). Regarding `COc1cc(O)c(C(CC(=O)N2CC(C)CC(C)C2)c2ccc3c(c2)OCCO3)c(OC)c1` (stereo not given), the Potency is 0.645 µM (active).

Regarding `COc1cc(O)c(C(CC(=O)N2CCCC(C)C2)c2ccccc2OC)c(OC)c1` (stereo not given), the Potency entry was “inactive”.

For `CC(C)(C)c1ccc([S+](=O)([O-])Nc2ccccc2C(O)(C(F)(F)F)C(F)(F)F)cc1`, the Potency was 16.2 µM (active).

Consider `Cc1cc(C)n(-c2nc(SCC(=O)O)c3c4c(sc3n2)CCCC4)n1`, for which the Potency was 9.11 µM (active). Under `COc1cc(O)c(C(CC(=O)N2CCCC(C)C2)c2ccc3ccccc3c2)c(OC)c1` (stereo not given) stands 5.75 µM (active). To `COc1ccc(CNC(=O)[C@@H](NC(=O)C2CCN(C(=O)[C@@H]3CCCN3C(=O)OC(C)(C)C)CC2)C(C)C)cc1` belongs “inactive”. To `Cc1ccc(O)c(C(CC(=O)NC2CCCCC2)c2ccccc2)c1` (stereo not given) belongs “inactive”; to `COC(=O)c1ccc(OCC(=O)c2ccc(O)cc2O)cc1`, 0.363 µM (active); to `COc1ccccc1C(CC(=O)Nc1ccc(F)cc1)c1ccccc1` (stereo not given), “inactive”.

Regarding `CN1CCN(C(=O)CCN2C(=O)/C(=C/c3ccccc3Cl)SC2=S)CC1`, the Potency was 28.8 µM (active). To `COc1cc(O)c(C(CC(=O)NCC2CCCCC2)c2ccc3c(c2)OCO3)c(OC)c1` (stereo not given) belongs “inactive”. Under `COc1cc(O)c(C(CC(=O)N2CC(C)CC(C)C2)c2ccc(O)cc2)c(OC)c1` (stereo not given) stands 2.04 µM (active); under `C=C1Nc2c(-c3ccc(F)cc3)cnn2C(N)=C1c1ccccc1`, 0.0911 µM (active). On to `COc1cc(O)c(C(CC(=O)N2CCCC(C(C)C)C2)c2ccc3c(c2)OCO3)c(OC)c1` (stereo not given), for which the Potency was 25.7 µM (active). To `Cc1ccc(C(=O)O/N=C/c2ccc(N(C)C)cc2)cc1` belongs 32.3 µM (active); to `COc1cc(OC)c2c(c1)OC(=O)CC2c1ccc2c(c1)OCO2` (stereo not given), “inactive”; to `COc1cc(O)c(C(CC(=O)N2CCCC(CN3CCCCC3)C2)c2ccc3c(c2)OCO3)c(OC)c1` (stereo not given), “inactive”. To `Cc1ccc(-c2cn(-c3ccccc3)c3[n+]2CCCS3)cc1` belongs 28.8 µM (active); to `COc1cc(O)c(C(CC(=O)N2CCCC(C(=O)N3CCCCC3)C2)c2ccc3c(c2)OCO3)c(OC)c1` (stereo not given), “inactive”. To `Cc1cc(C)nc(-n2nc(C)cc2NC(=O)CNC(C)c2ccccc2)n1` (stereo not given) belongs 5.75 µM (active); to `CCOC(=O)Cn1c(CN2CCc3ccccc3C2)nc2c1c(=O)n(C)c(=O)n2C`, 5.75 µM (active); to `COc1cc(O)c(C(CC(=O)N(C)c2cccc(C)c2)c2ccc3c(c2)OCO3)c(OC)c1` (stereo not given), “inactive”.

With `CCOc1cccc(-c2cc(-c3n[nH]c(=S)n3CC)c3ccccc3n2)c1`, the Potency was 2.29 µM (active) and 1.82 µM (active). Take `COc1cc(O)c(C(CC(=O)N2CCCC(C)C2)c2ccccc2C)c(OC)c1` (stereo not given): the Potency is 7.24 µM (active). Under `COc1cc(O)c(C(CC(=O)N2CCOCC2)c2ccc(OC)c(OC)c2)c(OC)c1` (stereo not given) stands “inactive”.

In the case of `CC1CCCN(C(=O)CC(c2ccccc2)c2ccc(O)cc2)C1` (stereo not given), the Potency result is “inactive”. Under `CC(C)[C@H](NC(=O)C1CCN(C(=O)[C@@H]2CCCN2C(=O)OC(C)(C)C)CC1)C(=O)NCc1ccc(F)cc1` stands 32.3 µM (active); under `C[C@H]1O[C@@H](O[C@H]2[C@@H](O)C[C@@H](O[C@H]3[C@@H](O)C[C@H](O[C@H]4CC[C@@]5(C)[C@H](CC[C@@H]6[C@@H]5CC[C@]5(C)[C@@H](C7=CC(=O)OC7)CC[C@]65O)C4)O[C@@H]3C)O[C@@H]2C)C[C@H](O)[C@@H]1O`, 1.44 µM (active).

Values taken from PubChem BioAssay AID489037 (National Center for Advancing Translational Sciences (NCATS), 2010).
